Bioassay records from PubChem.
Only some compounds are listed: those with a hit (about 6.7% of all), similar ones and a draw of the others.
C diff growth: inhibitors of Clostridium difficile growth; AID 1259249; actives 0.25% (n = 86,000); Clostridium difficile clinical isolate growth, OD600, 24 h; stronger effect = lower value; growth activity, negative = inhibition, % at 16 µg/mL (by protocol);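 active means mean growth activity at or below -80% and every replicate also at or below -80%; inconclusive means mean at or below -80% but some replicate above -80%; inactive means mean growth activity above -80%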;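 further: 0% = DMSO wells and -100% = levofloxacin 16 µg/mL wells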
Pf Dd2 growth: blocks growth of Plasmodium falciparum Dd2 parasites | activity change, % at 10 µM | P. falciparum Dd2 growth, SYBR Green, 72 h; stronger effect = lower value | actives 2.3% (n = 94,000); in the data active means activity change below about -80%; inconclusive means no clear call, values can overlap the other calls
T cruzi growth-1: T. cruzi proliferation inhibition; T. cruzi beta-gal in NIH3T3, GalScreen luminescence, 90 h; actives 5.9% (n = 77,000); AID 624255; inhibition, % at 8.34 µM;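 active means mean inhibition above about 93%, with at least 55% of replicates each passing it, limit read from the data, passing the limit was not always enough; inconclusive means only one of those two conditions holds; inactive means neither condition holds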
T cruzi growth-2: inhibitors of T. cruzi proliferation | shares compounds with T cruzi growth-1 | T. cruzi beta-gal in NIH3T3, GalScreen luminescence, 90 h | inhibition, % at 8.35 µM | actives 72% (n = 5,600);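 active means mean replicate inhibition above about 95% and at least 55% of replicates individually reaching it, limit read from the data; inconclusive means only one of the two criteria is met; inactive means neither criterion is met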
T cruzi growth-3: blocks T. cruzi growth in NIH3T3 host cells. shares compounds with T cruzi growth-1. AID 651740. inhibition, % at 2.09 µM. T. cruzi beta-gal in NIH3T3, GalScreen luminescence, 90 h. actives 21% (n = 5,600);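 active means mean inhibition above about 95%, with at least 55% of replicates also reaching it, limit read from the data; inconclusive means meets just one of the two conditions; inactive means meets neither condition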;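 further: plate controls were neutral control median for no effect and positive control median for full effect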
3T3 cytotox: kills mouse NIH/3T3 fibroblasts; shares compounds with T cruzi growth-1; NIH/3T3 viability, CellTiter-Glo ATP luminescence, 90 h; AID 651742; cytotoxicity (signal decrease), % at 8.35 µM; actives 14% (n = 5,600);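 active means mean signal decrease across replicates above about 35% based on untreated-well scatter, with enough replicates individually passing, limit read from the data; inconclusive means no rule stated though some were filed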;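 further: 0% = median of neutral control wells and 100% = median of positive control wells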
3T3 cytotox 2: cytotoxicity in mouse NIH/3T3 fibroblasts; NIH/3T3 viability, CellTiter-Glo ATP luminescence, 90 h; shares compounds with T cruzi growth-1; actives 56% (n = 5,600); inhibition, % at 24.9 µM;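 active means mean loss of cell viability signal at or above a set limit, and enough replicates individually reaching it; inconclusive means meets only the mean limit or only the replicate share; inactive means meets neither condition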;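 further: 0% = median of neutral control wells and 100% = median of positive control wells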
An asterisk follows results filed as active; ? = inconclusive; / = no result shown; ! = a repeat was not active.

SMILES | C diff growth | Pf Dd2 growth | T cruzi growth-1 | T cruzi growth-2 | T cruzi growth-3 | 3T3 cytotox | 3T3 cytotox 2
CC(C)CC#Cc1ccc2c(c1)O[C@@H](CN(C)S(=O)(=O)c1cccc(F)c1)[C@H](C)CN([C@H](C)CO)S2(=O)=O | 7.8 | -56.5 | 121.0* | 103.1* | 86.6 | 45.3* | 106.4*
COCC#Cc1ccc([C@@H]2[C@H](CO)N3CCCCN(Cc4cccnc4)C[C@@H]23)cc1 | -0.1 | -8.8 | 10.5 | / | / | / | /
CO[C@@H]1CN(C)C(=O)c2ccc(NC(=O)NC(C)C)cc2OC[C@@H](C)N(Cc2ccccn2)C[C@@H]1C | / | -12.4 | 63.6 | / | / | / | /
COc1ccc(-c2ccc3c(c2)[C@@H]2[C@@H](CCN2S(=O)(=O)c2ccccc2F)[C@H](CO)N3C)cc1 | 4.7 | -36.1 | 83.7 | / | / | / | /
COc1ccc(CN2CC3(CN(Cc4ccccc4OC)C3)c3c([nH]c4cc(OC)ccc34)[C@H]2CO)cc1 | 6.9 | -66.3 | / | / | / | / | /
O=C(C1CCCC1)N1C[C@@H]2N[C@H](C1)C2c1ccc(-c2cncnc2)cc1 (stereo partly drawn) | 3.4 | -9.4 | / | / | / | / | /
C[C@@H]1CN([C@@H](C)CO)C(=O)c2cc(NC(=O)c3ccccc3)ccc2O[C@@H](C)CCCCO[C@H]1CN(C)Cc1ccccc1 | 3.3 | -84.8* | 101.6* | 97.8* | 66.6 | -1.1 | 61.5*
COCC(=O)N1CC[C@@H]2[C@@H](CO)N(C)c3ccc(-c4ccc(F)cc4)cc3[C@@H]21 | -4.3 | 28.4 | 86.3 | / | / | / | /
C[C@@H]1CN([C@H](C)CO)S(=O)(=O)c2ccc(C#Cc3ccc(F)cc3)cc2O[C@@H]1CN(C)C(=O)NC1CCCCC1 | 3.3 | -2.6 | 78.3 | / | / | / | /
COCC#Cc1ccc([C@H]2[C@@H](CO)N3CCCCN(Cc4cncnc4)C[C@@H]23)cc1 | -1.9 | 12.9 | 107.5* | 91.8 | 61.2 | 5.8 | 13.2
COc1cccc(NC(=O)N(C)C[C@@H]2Oc3cc(C#Cc4ccncc4)ccc3S(=O)(=O)N([C@@H](C)CO)C[C@@H]2C)c1 | 9.2 | -79.2 | 49.4 | / | / | / | /
CC(=O)N(C)C[C@H]1Oc2cc(/C=C/c3ccccc3)ccc2S(=O)(=O)N([C@@H](C)CO)C[C@@H]1C | -9.6 | -4.6 | / | / | / | / | /
CN(C)C(=O)C[C@@H]1C=C[C@@H](NC(=O)C2CCOCC2)[C@@H](CO)O1 | -1.7 | 4.8 | / | / | / | / | /
O=S(=O)(N[C@@H]1CC[C@@H](CCn2cc(-c3cccc(F)c3)nn2)O[C@H]1CO)c1ccc(Cl)cc1 | / | -2.5 | 54.4 | / | / | / | /
O=C(Cc1cccnc1)N[C@@H]1CC[C@@H](CCn2cc(-c3ccccc3F)nn2)O[C@@H]1CO | 0.5 | 12.4 | -60.1 | / | / | / | /
C[C@@H]1CN([C@H](C)CO)S(=O)(=O)c2ccc(C#CCN(C)C)cc2O[C@H]1CN(C)Cc1cccnc1 | 0.7 | -28.2 | 95.7* | 100.7* | 93.2 | 25.2 | 42.2*
COc1ccc(-c2cnc3c(c2)C(=O)N([C@H](C)CO)C[C@H](C)[C@@H](CN(C)C(=O)Cc2ccncc2)O3)cc1 | -5.0 | -55.0 | 111.9* | 54.8 | 59.0 | -31.1 | -7.0
O=S(=O)(c1cccs1)N1CCCCN2[C@H](C1)[C@H](c1ccc(C3=CCCC3)cc1)[C@@H]2CO | -0.8 | 15.1 | 76.3 | / | / | / | /
C[C@H]1CN([C@@H](C)CO)S(=O)(=O)c2ccc(C#Cc3ccncc3)cc2O[C@@H]1CN(C)C(=O)C1CC1 | / | -30.9 | 66.0 | / | / | / | /
OC[C@@H]1[C@H](c2ccc(C#Cc3ccccc3F)cc2)[C@@H]2CN(CC3CCOCC3)CCCCN12 | 7.1 | 3.6 | 105.3* | 114.0* | 59.2 | ? | 105.1*
COCC#Cc1ccc2c(c1)O[C@@H](CN(C)C(=O)c1ccccc1F)[C@@H](C)CN([C@H](C)CO)S2(=O)=O | 2.4 | -47.0 | 28.0 | / | / | / | /
CCN1[C@@H]2Cn3c(ccc(/C=C/c4ccccc4)c3=O)[C@H]1[C@@H](C(=O)N1CCCCC1)[C@@H]2CO | / | / | 169.5* | 13.6 | -41.0 | 10.1 | 45.1*
C[C@@H]1CN([C@H](C)CO)C(=O)c2cc(NC(=O)Nc3ccc(F)cc3)ccc2O[C@@H](C)CCCCO[C@H]1CN(C)S(=O)(=O)c1ccccc1 | 3.8 | -75.8 | ? | / | / | / | /
C[C@H]1CN([C@@H](C)CO)C(=O)c2cccc(NC(=O)C3CC3)c2O[C@H]1CN(C)C(=O)Nc1ccccc1 | -3.0 | 24.9 | -1.4 | / | / | / | /
CNC[C@H]1Oc2cc(C#Cc3ccccc3)ccc2S(=O)(=O)N([C@H](C)CO)C[C@@H]1C | 25.6 | -53.7 | / | / | / | / | /
SMILES | C diff growth | Pf Dd2 growth | T cruzi growth-1 | T cruzi growth-2 | T cruzi growth-3 | 3T3 cytotox | 3T3 cytotox 2
C[C@H]1CN([C@@H](C)CO)S(=O)(=O)c2ccc(C#CC3CC3)cc2O[C@@H]1CN(C)Cc1ccccc1F | 37.9 | -26.0 | 111.9* | 96.6* | 116.9* | 1.6 | 104.2*
CCCN(C)C[C@H]1OCCCC[C@H](C)Oc2ccc(NS(=O)(=O)c3c(C)noc3C)cc2C(=O)N([C@H](C)CO)C[C@H]1C | -0.6 | -71.0 | 17.8 | / | / | / | /
O=C(C[C@@H]1C[C@@H]2c3cc(NS(=O)(=O)c4ccc(F)cc4)ccc3O[C@@H]2[C@@H](CO)O1)N1CCCCC1 | -7.5 | -30.3 | / | / | / | / | /
C[C@@H]1CCCCO[C@@H](CN(C)C(=O)Nc2ccc(C(F)(F)F)cc2)[C@@H](C)CN([C@H](C)CO)C(=O)c2cc(NC(=O)c3ccccc3)ccc2O1 | -1.4 | -73.0 | 71.0 | / | / | / | /
COc1ccc(C#Cc2ccc3c(c2)O[C@@H](CN(C)C(=O)c2ccccn2)[C@H](C)CN([C@@H](C)CO)S3(=O)=O)cc1 | -3.2 | -44.1 | / | / | / | / | /
Cc1ccccc1S(=O)(=O)N1C[C@@H]2N[C@H](C1)C2c1ccc(-c2ccc(C(=O)N(C)C)cc2)cc1 (stereo partly drawn) | -15.6 | -24.4 | / | / | / | / | /
COc1ccc(S(=O)(=O)N(C)C[C@@H]2OCCCC[C@H](C)Oc3ccc(NS(=O)(=O)c4ccccc4)cc3C(=O)N([C@H](C)CO)C[C@@H]2C)cc1 | -14.0 | / | 66.9 | / | / | / | /
COc1ccccc1C#Cc1ccc([C@@H]2[C@H]3CN(C(=O)C4CCCC4)CCCCN3[C@H]2CO)cc1 | -0.9 | -0.7 | 95.5* | 87.5 | 96.9* | 85.9* | 103.7*
CO[C@@H]1CN(C)C(=O)c2ccc(NC(=O)C3CCC3)cc2OC[C@@H](C)N(C(=O)CN(C)C)C[C@@H]1C | 2.7 | 5.5 | -30.1 | / | / | / | /
CCCNC(=O)N1[C@H](C#N)[C@@H](c2ccc(-c3cccc(OC)c3)cc2)[C@@H]1CO | 2.7 | -52.5 | 77.4 | / | / | / | /
CC=Cc1ccc2n(c1=O)C[C@H]1[C@H](CO)[C@@H](C(=O)NCc3ccccn3)[C@@H]2N1CCC (mixture of isomers) | -6.6 | -0.7 | 108.3* | 109.8* | 20.8 | -4.6 | 4.5
O=C(C1CCC1)N1CC[C@@H]2[C@H](CO)Nc3ccc(-c4cccc(F)c4)cc3[C@@H]21 | 29.5 | 18.1 | ? | 106.1* | 91.1 | 1.2 | 70.5*
C[C@H](CO)N1C[C@H](C)[C@H](CN(C)C(=O)c2ccccc2F)Oc2cc(C#CCN(C)C)ccc2S1(=O)=O | -7.1 | -28.3 | 75.3 | / | / | / | /
